Assay outcomes deposited in PubChem BioAssay by National Center for Advancing Translational Sciences (NCATS).
An excerpt weighted towards active compounds, which were near 1.1% of everything screened.
GALK inhibitor – qHTS Assay for Inhibitors of Human Galactokinase (GALK). P51570. 0.007% of 270,000 active. Potency, µM (highest dose often 57.5 µM), for the others: at the top dose activity change, negative = inhibition, actives largely listed as inhibitors. Purified GALK, Kinase-Glo residual ATP luminescence. AID 1868, 2009; also: potency is read from the fitted curve at half-maximal effect
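Compounds were pin-transferred into ATP buffer (35 uM final), then GALK plus galactose (5 nM, 100 uM final) was added. After 1 h at room temperature, Kinase-Glo Plus was added and luminescence read after 10 min.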
PI4K2A block – qHTS for small molecular inhibitors of PI4K2A | purified PI4K2A, ADP-Glo luminescence, 1 h; hits give low values | 0.13% of 420,000 active | activity change, negative = inhibition, % at 76.9 µM | Phosphatidylinositol 4-kinase type 2-alpha (Homo sapiens), Q9BTU6; in the data active = activity change below about -50%; inconclusive = mostly about -30% to -49%;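 also: -100% = wells without enzyme as full effect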
Target sequence (Q9BTU6 whole entry, looked up): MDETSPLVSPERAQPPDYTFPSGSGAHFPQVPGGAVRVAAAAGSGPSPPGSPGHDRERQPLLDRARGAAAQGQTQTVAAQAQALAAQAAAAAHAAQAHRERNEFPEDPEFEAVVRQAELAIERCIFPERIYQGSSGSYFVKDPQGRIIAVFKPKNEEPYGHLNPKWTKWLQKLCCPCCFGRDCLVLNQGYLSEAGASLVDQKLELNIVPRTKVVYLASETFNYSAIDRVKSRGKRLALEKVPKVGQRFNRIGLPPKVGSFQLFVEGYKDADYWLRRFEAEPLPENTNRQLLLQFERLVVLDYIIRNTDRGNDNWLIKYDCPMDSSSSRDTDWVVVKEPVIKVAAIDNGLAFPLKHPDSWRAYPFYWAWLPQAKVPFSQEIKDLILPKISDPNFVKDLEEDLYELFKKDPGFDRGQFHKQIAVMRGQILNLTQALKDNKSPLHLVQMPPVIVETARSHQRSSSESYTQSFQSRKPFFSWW
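In this quantitative HTS, ADP production by PI4K2A was quantified luminescently after 1 h at ambient temperature; 100 microM adenosine served as plate-quality control.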
TrxR1 substrate – qHTS Assay for Substrates of Mammalian Selenoprotein Thioredoxin Reductase 1 (TrxR1): qHTS. purified TrxR1 substrate turnover, NADPH consumption readout. Potency, µM (series often up to 114 µM), for inactives: at the highest dose activity change, negative = substrate turnover. 0.01% of 390,000 active. AID 588456, 2011; also: potency is read from the fitted curve at half-maximal effect; nearly all actives have a fitted effect of over 50% in size
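Rat TrxR1, dispensed at 90 nM, was prereduced with 400 uM NADPH (final) for 5 min at ~22 deg C, then incubated with compound 15 min before 400 uM selenite. A first-read NADPH fluorescence drop versus no-compound background flagged substrates.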
rTrxR1 inhibitor – qHTS Assay for Inhibitors of Mammalian Selenoprotein Thioredoxin Reductase 1 (TrxR1): qHTS. Thioredoxin reductase 1, cytoplasmic (Rattus norvegicus), O89049. recombinant rTrxR1, NADPH fluorescence consumption, selenite substrate. Potency, µM (titrated, usually from 114 µM), for the others: at the top dose activity change, negative = inhibition, actives largely listed as inhibitors. 1% of 390,000 active. AID 588453, 2011; also: potency is read from the fitted curve at half-maximal effect; nearly all actives have a fitted effect of over 65% in size
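Rat TrxR1 (90 nM in the dispensed reagent) was pre-reduced with 400 uM NADPH for 5 min at room temperature, then incubated with compound for 15 min. After 400 uM selenite was added, NADPH fluorescence (Ex 340/Em 450 nm) was followed for 8 min.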
* = called active by the depositor; ? = inconclusive; / = no result shown; + = active, no number; [ ] = another dose, or the depositor's remark. Unless noted, calls follow the shape of the dose curve; as a rule, active = well fitted curve in the direction sought with a large enough effect; inconclusive = small, poorly fitted or top-dose-only effect, or another doubt; inactive = no such curve, though single readings can be large; an effect the other way counts as inactive or inconclusive. Unless noted, % is scaled to controls: 0 for no effect and ±100 for the full control effect.

SMILES	GALK inhibitor	PI4K2A block	TrxR1 substrate	rTrxR1 inhibitor
COC(=O)c1ccccc1S(=O)(=O)N1CCC(C(=O)OCc2cccc(OC)c2OC)CC1	/	-25.7	-3.9%	11.5%
Cc1ccc(S(=O)(=O)/N=C(\Sc2ccccc2)c2ccccc2)cc1	3.4%	-14.2	14.2%	2.82µM*
O=[N+]([O-])c1ccc(-[n+]2ccc3ccccc3c2)c([N+](=O)[O-])c1	/	2.2	-7.4%	0.891µM*
CCN(CC)c1c([N+](=O)[O-])c(=O)n(C)c2ccccc12	-2.4%	-0.6	4.2%[57.1 µM]	24.5%
COc1ccc(NC(=O)CN2CCN(S(=O)(=O)c3ccc(Cl)cc3)CC2)cc1Cl	-1.2%	-7.6	-15.3%	8.1%[57.1 µM]
Cc1cc(C)cc(N2C(=O)CC(Sc3nnnn3-c3ccccc3)C2=O)c1 (stereo not given)	0.0%	-2.1	15.7%	11.2µM*
COc1ccc(NC(=O)CN(Cc2ccccc2)S(=O)(=O)c2ccc(C)cc2)cc1Cl	/	2.5	-6.9%	16.5%
CCCS(=O)(=O)c1ncc(Cl)c(C(=O)N2CCN(c3ccc(OC)cc3)CC2)n1	/	-2.9	5.3%[57.1 µM]	8.91µM*
CCOC(=O)C1=C(O)/C(=C\c2ccc(CNS(=O)(=O)c3ccc(Br)cc3)o2)N=C1C	-0.3%	-11.9	0.4%	14.1µM*
CCOc1ccc(C(=O)CC(C(=O)O)N2CCCCC2)cc1 (stereo not given)	/	-25.8	-10.2%	14.1µM*
COc1ccc(NC(=O)Cn2ncc(Cl)c(Cl)c2=O)cc1S(=O)(=O)N1CCOCC1	-2.3%	?	-3.0%	28.2µM*
CCOC(=O)N1CC=C2C(C#N)=C(N)C(C#N)(C#N)[C@H](c3ccccc3OCC)[C@H]2C1	-4.2%	12.5	5.2%	50.1µM*
O=C(COC(=O)c1ccc(Br)o1)Nc1ccc(N2CCOCC2)cc1	/	-2.2	5.4%	7.9%
O=C(O)/C=C/C(=O)NNC(=O)c1ccccc1Br	2.9%	-2.6	1.7%	-3.8%
COc1cccc(C2C(C#N)=C(N)Oc3cc(C)n(Cc4ccco4)c(=O)c32)c1 (stereo not given)	0.6%	-4.6	0.1%	?
Cc1cc(C(=O)c2ccc(Cl)cc2)c(NC(=O)CCl)s1	-2.5%	4.0	13.3%[57.1 µM]	3.98µM*
CC1=NN(c2ccccc2)C(=O)C1	-1.2%	?	3.1%	40.0%
CCN(CC)S(=O)(=O)c1ccc2c(c1)NC(=O)C1CCCN21 (stereo not given)	/	-1.7	2.9%	?
Cc1nc(S(=O)(=O)c2ccc(Cl)cc2)c(NCc2ccccc2)o1	0.3%	2.8	-1.1%	44.7µM*
CCOC(=O)C(=O)C1=C(N2CCOCC2)/C(=C\c2ccc(F)cc2)CC1	0.8%	7.9	-5.8%	?
O=C(O)c1cc(Cl)c2c(c1)[C@@H]1C=CC[C@@H]1[C@H](c1ccc(S(=O)(=O)N3CCOCC3)cc1)N2	1.9%	-12.0	-7.4%	2.24µM*
C=CS(=O)(=O)c1c2cc(OC)ccc2nc2ccc(OC)cc12	/	34.1	12.8%[57.1 µM]	1.26µM*
Cc1ccccc1C(=O)NNC(=O)/C=C\C(=O)O	-3.8%	-3.6	-0.2%	7.08µM*
CC1(C)Cc2c(C#N)c(N3CCN(C(=O)c4ccco4)CC3)nc(-c3ccco3)c2CS1	-3.4%	?	26.7%	7.08µM*
CSc1ccc(C2c3c(oc4ccc(F)cc4c3=O)C(=O)N2c2ccc(C)cn2)cc1 (stereo not given)	/	-1.5	2.9%	22.5%
SMILES	GALK inhibitor	PI4K2A block	TrxR1 substrate	rTrxR1 inhibitor
Cc1cc(C)c2c(c1)C1C=CCC1C(c1ccc(S(=O)(=O)N3CCOCC3)cc1)N2 (stereo not given)	5.7%	0.3	-2.8%	12.5%
[Cl][In]([Cl])[Cl]	/	+	5.6%	11.6%
CCCCOc1ccc(C(O)(CCC)CCN2CCOCC2)cc1 (stereo not given)	/	-1.2	-2.7%	?
O=C(/C=C/Sc1ccccc1)c1ccccc1	0.2%	-9.6	7.7%	11.2µM*
COc1ccc(-n2nnnc2S(=O)(=O)Cc2ccc(C(=O)O)cc2)cc1	0.2%	63.9	1.0%	15.8µM*
Cc1cc(=S)cc(C)n1CCO	/	2.2	0.1%	35.5µM*
Cc1cccc(C(=O)Nc2nc(-c3nnn(-c4cc(C)ccc4C)c3C)ns2)c1	/	-1.7	3.6%[57.1 µM]	9.8%[57.1 µM]
COC(=O)C1=C(C)N(Cc2ccco2)C(=O)/C1=C\c1ccc([N+](=O)[O-])cc1	6.6%	-19.2	-1.5%	20µM*
Cc1ccsc1/C=C1\CCc2ccccc2C1=O	9.0%	-75.3*	-3.3%[57.1 µM]	12.1%[57.1 µM]
Cc1cccn2c(=O)c3cc(C#N)c(=NC(=O)c4ccco4)n(Cc4ccco4)c3nc12	1.7%	-2.1	29.1%	2.5%
Cc1ccc(-c2nc3cnccn3c2Nc2ccc(C(C)C)cc2)o1	/	/	5.1%	12.6µM*
Cc1ccc(S(=O)(=O)N/N=C\c2ccc([N+](=O)[O-])o2)cc1	0.8%	6.1	-2.5%[57.1 µM]	?
O=C(c1nnsc1S(=O)c1ccc(Cl)cc1)N1CCOCC1 (stereo not given)	10.1%	6.3	9.8%[57.1 µM]	3.55µM*
COc1ccc(NC(=S)N/C(=N/S(=O)(=O)c2ccc(C)cc2)c2ccccc2)cc1	-2.3%	4.3	-1.7%	22.4µM*
CCN(CC)S(=O)(=O)c1ccc2c(c1)N(CC(=O)N1CCN(c3cccc(Cl)c3)CC1)C(=O)CO2	/	0.4	-0.3%[57.1 µM]	20.2%[57.1 µM]
CCCC(O)(CCN1CCCCC1)c1ccc(OCC)cc1 (stereo not given)	0.7%	4.9	-3.3%	50.1µM*
CC1(C)S[C@@H]2[C@H](NC(=O)C(c3ccccc3)S(=O)(=O)O)C(=O)N2[C@H]1C(=O)O (stereo not given in full)	/	1.1	/	/
COC(=O)C1=C(O)/C(=C\c2ccc(CNS(=O)(=O)c3ccccc3)o2)N=C1C	0.8%	-6.9	-7.8%	?
c1cncc(-c2csc(-c3cccnc3)n2)c1	7.5%	0.5	-2.1%	10.3%
O=C1ON=C(c2ccccc2)/C1=C\c1ccco1	-2.0%	-0.2	1.8%	-5.6%
COc1ccccc1Nc1nc(N)nc(CN2CCCCCC2)n1	0.3%	-9.1	7.0%[57.1 µM]	14.1µM*
O=c1c(O)c(-c2ccccc2)oc2cc(O)cc(O)c12	/	-1.4	-2.3%	-7.9%
Cc1noc(/C=C/c2ccco2)c1S(=O)(=O)N1CCC(C(=O)N2CCc3ccccc3C2)CC1	0.7%	?	-7.6%	50.1µM*
N#Cc1cccc(NC(=O)c2cc(C3CCCCN3C(=O)c3cccs3)on2)c1 (stereo not given)	/	4.6	/	/
O=S(=O)(NCc1ccc(F)cc1)c1ccc(N2CCCCS2(=O)=O)cc1	/	-1.0	-0.5%[57.1 µM]	12.4%[57.1 µM]
SMILES	GALK inhibitor	PI4K2A block	TrxR1 substrate	rTrxR1 inhibitor
O=C(c1ccc(F)cc1)N1CCC(c2nc(-c3ccc(S(=O)(=O)N4CCCC4)cc3)no2)CC1	/	-5.6	-1.1%	-7.2%
Cc1ccc(NC2=C(NC(=O)c3ccccc3)C(=O)c3ccccc3C2=O)cc1Cl	-0.4%	-20.1	?	1.58µM*
CCCCCCOC(=O)NC(=N)c1ccc(NCc2nc3cc(C(=O)N(CCC(=O)OCC)c4ccccn4)ccc3n2C)cc1	/	-0.7	/	/
CC(C)NC1=C(Cl)C(=O)c2ccccc2C1=O	2.2%	-5.2	0.0%[57.1 µM]	?
COc1ccc(C(=O)COc2ccc(F)cc2)c(O)c1	3.1%	4.7	2.9%	20.3%
CCC(Sc1nc2nccnc2c(=O)n1Cc1ccc(OC)cc1)C(=O)NC1CCCCC1 (stereo not given)	/	-2.2	4.3%	8.4%
